The campaign covered roughly 320,000 compounds. About 22,000 (6.9%) were called active. Not shown: some 27% with an inconclusive outcome. Calls come from the whole dose curve; as a rule, active = well fitted inhibition curve with a large enough effect; inconclusive = small, poorly fitted or top-dose-only effect, or another doubt; inactive = no such curve, though single readings can be large or run the other way. The entries come from a sample that favours actives as a whole. Entries that show only a call come without a potency.
assay: Primary qHTS for delayed death inhibitors of the malarial parasite plastid, 96 hour incubation; conditions: P. falciparum luciferase reporter growth; series mostly up to 28.7 µM
Excerpt: The goal of this screen is to discover new antimalarial compounds that act by inhibiting the development of the apicoplast in the malarial parasite Plasmodium falciparum. The biochemical processes that make this organelle essential for erythrocytic stage parasites are not well understood. However, antibiotics such as azithromycin and tetracycline, which target the apicoplast translational machinery, have a potent antimalarial effect.
We have developed a cell-based assay that measures parasite growth based on the expression of an integrated copy of a firefly luciferase reporter. To detect small molecules that cause this "delayed death" phenotype, erythrocytes infected with the luciferase-expressing parasites were incubated with compounds for either one or two generations, corresponding to 48 and 96 hours, respectively. Compounds that inhibit parasite growth in the second generation, but not the first, should be enriched in antimalarials that target the apicoplast. Growth inhibition is detected by a decrease in luciferase activity.
Assay Provider: David Fidock and Eric Ekland, Columbia University
Keywords: NIH Roadmap, MLPCN, MLI, MLSMR, qHTS, NCGC, qHTS, malaria, luciferase, viability
Four microliters of infected erythrocytes (2% hematocrit, 0.05% parasitemia final concentration) in culture medium were dispensed and the plates incubated for 96 hours at 37 C in 5% CO2. Two microliters of luciferase detection reagent was added and luminescence was detected by a ViewLux (PerkinElmer) reader.
Potency is the fitted concentration of half-maximal effect.

Structure (SMILES)	Potency
COc1ccc(CCNC(=O)C2CCCN(S(=O)(=O)c3ccc(OC)cc3)C2)cc1 (stereo not drawn)	inactive
CCCCCn1c(=O)[nH]c2cc(C(=O)NCCCN3CCCCC3C)ccc2c1=O (stereo not drawn)	inactive
CC(=O)c1ccc(S(=O)(=O)N2CCC(Oc3ccc(-n4cnnn4)cc3)CC2)cc1	inactive
Cc1ccc(C(=O)NC2CCN(C(=O)Nc3ccccc3Cl)CC2)cc1	inactive
Cc1c(C(=O)Nc2ccccn2)oc2ccc(Br)cc12	inactive
COc1ccccc1C(=O)NC(=S)NC12CC3CC(CC(C3)C1)C2	inactive
CC(C)(O)c1ccccc1CC[C@H](SCC1(CC(=O)O)CC1)c1cccc(/C=C/c2ccc3ccc(Cl)cc3n2)c1	inactive
COc1ccc(-n2ncc3c(N4CCCc5ccccc54)ncnc32)cc1	13.1 µM (active)
COc1cccc(C2=CC(=O)C[C@H](c3ccc(F)cc3)C2)c1OC	inactive
C#Cc1ccc([C@@H]2C=C(C(=O)O)O[C@H](OCCCCO)C2)cc1	inactive
Cc1ccc2[nH]c(=O)c(CC(=O)O)c(-c3ccccc3)c2c1	inactive
Cc1ccnc(NS(=O)(=O)c2ccc(NC(=O)c3ccc(S(=O)(=O)N4CCOCC4)cc3)cc2)n1	inactive
Fc1ccc2[nH]c3c(N4CCN(Cc5ccc6c(c5)OCO6)CC4)ncnc3c2c1	2.62 µM (active)
CCn1c(SCC(=O)Nc2cc(C)c(Cl)cc2OC)nnc1-c1ccco1	inactive
CN(CC(=O)NNC(=O)CNC(=O)c1ccccc1Cl)S(=O)(=O)c1ccc(Cl)cc1	inactive
COc1cccc(-c2coc3cc4oc(=O)c(CC(=O)O)c(C)c4cc23)c1	inactive
CCCCCCCCCCCCN1C(=O)CSC1c1cccnc1 (stereo not drawn)	1.65 µM (active)
CCN(CC(=O)Nc1c(F)cccc1F)C(=O)C1CCC1	inactive
CCOC(=O)c1cc2n(c1N)-c1ccccc1C2=O	inactive
S=C1Nc2cc(Cl)ccc2Sc2ccccc21	inactive
NS(=O)(=O)c1ccc(CCNC(=O)NC2CCCCC2)cc1	inactive
CC(=O)OCCOCn1cnn2c(=O)c(Br)c(C)nc12	inactive
CCc1cccc(NC(=O)CCC(=O)O)c1	inactive

Structure (SMILES)	Potency
CCOC(=O)c1cnc(SC)nc1Sc1ccc(Cl)cc1Cl	9.28 µM (active)
Cc1cc(C(=O)OCC(=O)Nc2ccccc2Cl)c(C)o1	inactive
Cn1c(N)c(C(=O)COC(=O)COc2ccc(Cl)cc2)c(=O)n(C)c1=O	inactive
Cc1ccc2nc(-c3ccc(Br)cc3)cn2c1	inactive
COC(=O)c1ccc(CSc2nncn2C)cc1	inactive
CCOc1cc(CN2CCCC(CO)(Cc3ccc(F)cc3F)C2)ccc1OC (stereo not drawn)	inactive
COc1ccc(-c2cc(=O)oc3cc(OC(C)C(=O)Nc4ccc(CN5CCOCC5)cc4)ccc23)cc1 (stereo not drawn)	9.28 µM (active)
COc1ccc(NC(=O)c2cccc(Cl)c2)c[n+]1[O-]	inactive
Cc1cc(C)cc(NC(=O)N(C)Cc2ccccc2)c1	inactive
COc1ccc(S(=O)(=O)NCCc2c[nH]c3ccccc23)cc1OC	inactive
COc1ccc(NC(=O)CN(C)C(=O)c2ccc(NC3CC3)c([N+](=O)[O-])c2)cc1	inactive
C#C[C@]1(O)CC[C@H]2[C@@H]3CCC4=CC(=O)CC[C@@H]4[C@H]3CC[C@@]21CC	7.57 µM (active)
CCOC(=O)c1cc(Sc2ccccc2N)cc(C(=O)OCC)n1	inactive
CC1(C)O[C@@H]2[C@H](O1)[C@@H](CO)O[C@H]2n1c(N2CCCCC2)nc2c(N)ncnc21	inactive
Cc1ccccc1N1CC(C(=O)Nc2ccc(S(=O)(=O)N3CCCC3)cc2)CC1=O (stereo not drawn)	inactive
C=C1c2c(Cl)ccc(O)c2C(O)=C2C(=O)[C@]3(O)C(O)=C(C(N)=O)C(=O)[C@@H](N(C)C)[C@@H]3[C@@H](O)C12 (stereo partly drawn)	0.738 µM (active)
C[N+](C)(C)CCNC(=O)c1c(O)c2c([nH]c1=O)CCCC2	inactive
Cn1c(=O)c2c(nc(N3CCCCCC3)n2CC(O)COc2ccc(Cl)cc2)n(C)c1=O (stereo not drawn)	inactive
Cc1ccccc1N1CC(C(=O)Nc2ccc3c(c2)OCO3)CC1=O (stereo not drawn)	inactive
CCn1c(=N)n(CC(=O)c2cccc(OC)c2)c2ccccc21	inactive
CCOC(=O)N1CCN(C(=O)c2ccc(CN(c3ccc(C)c(C)c3)S(C)(=O)=O)cc2)CC1	inactive
COc1ccccc1OC(=O)c1ccc(C)c(S(=O)(=O)N2CCOCC2)c1	inactive
COc1ccc(C2=NS(=O)(=O)N(C)C(C(=O)NC(C)c3ccccc3)=C2)cc1 (stereo not drawn)	inactive

Structure (SMILES)	Potency
COc1ccc2oc(C(=O)NCc3ccco3)c(C)c2c1	inactive
CCN(C(=O)c1ccc(Br)cc1)c1ccccc1	inactive
CC1CN(C(=S)Nc2ccc(S(N)(=O)=O)cc2)CC(C)O1 (stereo not drawn)	inactive
O=C1N=C(N2CCCC2)S/C1=C\c1cccc(Br)c1	inactive
O=C(CN1CCN(S(=O)(=O)c2cccc(Cl)c2)CC1)N1CCCCC1	inactive
CCCCn1c(SCC(=O)N2CCOCC2)nc2c1c(=O)n(C)c(=O)n2C	11.7 µM (active)
CCCC(C(=O)OCCN(CC)CC)(c1ccccc1)c1ccccc1	10.7 µM (active)
O=C(NCC1CCCO1)c1cc2c([nH]c3ccccc32)c(-c2ccc(F)cc2)n1 (stereo not drawn)	9.28 µM (active)
CC(=O)c1ccc(S(=O)(=O)NCc2nnnn2-c2ccccc2)cc1	inactive
O=C(NCCS(=O)(=O)N1CCN(c2ccccc2F)CC1)c1ccc(Br)o1	inactive
O=C(c1ccc(Br)o1)N1CCN(CCOc2ccccc2)CC1	inactive
Cc1ccc(C(=O)NCCN2CCOCC2)cc1C	7.38 µM (active)
CC(=O)Nc1ccc(NC(=O)[C@@H](NC(=O)c2cccc(C)c2)C(C)C)cc1	inactive
COc1ccc(CNC(=O)C(C)NCc2ccccc2Cl)cc1 (stereo not drawn)	inactive
COc1cc(OC)c(NC(=O)C2CCCN2C(=O)OCc2ccccc2)cc1Cl (stereo not drawn)	inactive
CCOC(=O)c1ccc(NC(=O)CCn2c(=O)oc3ccccc32)cc1	inactive
COc1ccc(C(=O)CN(C(=O)c2ccc(Cl)cc2)N2C(=O)c3ccccc3C2=O)cc1	inactive
COc1ccc(CC(=O)N/N=C(\C)c2ccccn2)cc1	3.29 µM (active)
O=C(c1ccc(S(=O)(=O)N2CCCC2)cc1)N1CCN(c2ccccc2F)CC1	4.65 µM (active)
CCOc1ccc(NC(=S)NC(=O)/C=C/c2ccc(OC)cc2)c([N+](=O)[O-])c1	inactive
Cc1cnc(CN(C)C(=O)C2CCC(=O)N(CCc3cccc(F)c3)C2)[nH]1 (stereo not drawn)	inactive
CCC(C)NC(=O)CSC1=Nc2ccccc2C2=NC(CCC(=O)NCc3ccco3)C(=O)N12 (stereo not drawn)	inactive
